{
  "source": "PubChem BioAssay (NCATS)",
  "key": {"[1]": {"molecular_target": "Glutathione peroxidase 1 (Homo sapiens) (UniProt P07203)", "sequence (P07203 whole entry, looked up)": "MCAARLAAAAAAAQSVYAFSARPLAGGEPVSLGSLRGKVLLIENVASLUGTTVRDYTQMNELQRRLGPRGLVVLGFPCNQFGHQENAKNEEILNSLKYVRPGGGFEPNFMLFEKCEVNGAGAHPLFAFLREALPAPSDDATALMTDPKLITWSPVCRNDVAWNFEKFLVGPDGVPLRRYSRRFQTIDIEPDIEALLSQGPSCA", "assay": "Primary qHTS Assay for Inhibitors of Recombinant Selenoprotein Glutathione Peroxidase 1 (GPX1) (AID 1845191); note: nearly all actives have a fitted effect of over 65% in size", "in_short": "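Recombinant GPX1 (10 nM final) was preincubated with compound for 30 min at room temperature, then reacted with 1 mM GSH, 0.5 mM CHP, 0.5 mM NADPH and 100 nM glutathione reductase; NADPH fluorescence (340/450 nm) was read at 0 and 15 min.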"}, "[2]": {"molecular_target": "Phospholipid hydroperoxide glutathione peroxidase GPX4 (Homo sapiens) (UniProt P36969)", "sequence (P36969 whole entry, looked up)": "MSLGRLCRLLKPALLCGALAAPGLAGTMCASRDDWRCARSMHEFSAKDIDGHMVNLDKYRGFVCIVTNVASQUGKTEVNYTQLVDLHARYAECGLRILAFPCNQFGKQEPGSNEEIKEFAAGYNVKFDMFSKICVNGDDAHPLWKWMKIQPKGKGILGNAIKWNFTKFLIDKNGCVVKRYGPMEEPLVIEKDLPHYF", "assay": "Primary qHTS Assay for Inhibitors of Recombinant Selenoprotein Glutathione Peroxidase 4 (GPX4) (AID 1845192); note: nearly all actives have a fitted effect of over 65% in size; note: potency is the fitted concentration of half-maximal effect", "in_short": "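GR-coupled readout: 100 nM GR, 1 mM GSH, 0.5 mM NADPH; NADPH fluorescence (ex 340/em 450 nm) read at t=0 and after 15 min RT. GPX4 200 nM, preincubated 30 min with compound; substrate 0.5 mM CHP.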"}, "[3]": {"molecular_target": "Luciferin 4-monooxygenase (Photinus pyralis) (UniProt P08659)", "assay": "Primary firefly luciferase (FLuc) qHTS assay for identification of artifact compounds. (AID 1845220); note: nearly all actives have a fitted effect of over 60% in size", "in_short": "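Reaction readout was CCD-imaged luminescence, taken 5 min after adding 10 nM purified firefly enzyme to compound-treated wells holding 10 uM luciferin and ATP in pH 7.6 buffer.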"}, "[4]": {"assay": "Primary fluorescence-based thiol-reactive (MSTI) qHTS assay for identification of artifact compounds. (AID 1845221); note: nearly all actives have a fitted effect of over 65% in size; note: potency is the fitted concentration of half-maximal effect", "in_short": "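MSTI probe at 4 uM final in 2% DMSO/PBS pH 7.4; compounds, 1 h at room temperature in dark. Fluorescence Ex/Em 525/598 nm, normalised to Acetyl-MSTI and MSTI, fitted to 4-parameter Hill.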"}, "[5]": {"system": "Nanoluciferase (engineered Oplophorus gracilirostris luciferase)", "assay": "Primary Nanoluciferase (NLuc) qHTS assay for identification of artifact compounds. (AID 1845222);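 note: NLuc secreted into diluted conditioned medium of S16 cells; series mostly up to about 54 µM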", "in_short": "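Concentration-response data were obtained by luminescence after 5 min with Nano-Glo substrate at 1:100. The enzyme was diluted S16 NLuc-expressing cell medium, preincubated with compound for 15 min at RT. Curves were fitted with a 4-parameter Hill model.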"}},
  "note": "Records with an inconclusive call do not appear. A call without a number means that no potency is given here. Activity calls are given as the source filed them. Calls come from the whole dose curve; as a rule, active = well fitted curve in the direction sought with a large enough effect; inconclusive = small, poorly fitted or top-dose-only effect, or another doubt; inactive = no such curve, though single readings can be large; an effect the other way counts as inactive or inconclusive.",
  "data": [
    {"smiles": "COc1cc(/C=C/C(=O)OC[C@H]2O[C@H](O[C@]3(CO)O[C@H](CO)[C@@H](O)[C@@H]3O)[C@H](O)[C@@H](O)[C@@H]2O)cc(OC)c1O", "values": [
      {"measurement": "Potency", "setting": "[1]", "value": "inactive"},
      {"measurement": "Potency", "setting": "[2]", "value": "inactive"},
      {"measurement": "Potency", "setting": "[3]", "value": "inactive"},
      {"measurement": "Potency", "setting": "[4]", "value": "inactive"},
      {"measurement": "Potency", "setting": "[5]", "value": "inactive"}
    ]},
    {"smiles": "Cc1cn2c(N)c(Cl)cc(C(=O)NCC3CCN(CC(C)C)CC3)c2n1", "values": [
      {"measurement": "Potency", "setting": "[1]", "value": "inactive"},
      {"measurement": "Potency", "setting": "[2]", "value": "22.7 µM (active)"},
      {"measurement": "Potency", "setting": "[3]", "value": "inactive"},
      {"measurement": "Potency", "setting": "[4]", "value": "inactive"},
      {"measurement": "Potency", "setting": "[5]", "value": "inactive"}
    ]},
    {"smiles": "CC1(C)NC2N(C1=O)c1ccccc1C2(O)CC(C(=O)O)n1cnc2ccccc2c1=O", "note": "(stereo not given)", "values": [
      {"measurement": "Potency", "setting": "[1]", "value": "inactive"},
      {"measurement": "Potency", "setting": "[2]", "value": "inactive"},
      {"measurement": "Potency", "setting": "[3]", "value": "inactive"},
      {"measurement": "Potency", "setting": "[4]", "value": "inactive"},
      {"measurement": "Potency", "setting": "[5]", "value": "inactive"}
    ]},
    {"smiles": "Cc1ccc(Sc2cncc3sc(C(N)=O)cc23)cc1", "values": [
      {"measurement": "Potency", "setting": "[1]", "value": "inactive"},
      {"measurement": "Potency", "setting": "[2]", "value": "inactive"},
      {"measurement": "Potency", "setting": "[3]", "value": "inactive"},
      {"measurement": "Potency", "setting": "[4]", "value": "inactive"},
      {"measurement": "Potency", "setting": "[5]", "value": "inactive"}
    ]},
    {"smiles": "C=CC(C)(C)C1(CC2NC(=O)C3CCCN3C2=O)C(=O)Nc2cc3c(cc21)C=CC(C)(C)O3", "note": "(stereo not given)", "values": [
      {"measurement": "Potency", "setting": "[1]", "value": "inactive"},
      {"measurement": "Potency", "setting": "[2]", "value": "inactive"},
      {"measurement": "Potency", "setting": "[3]", "value": "inactive"},
      {"measurement": "Potency", "setting": "[4]", "value": "inactive"},
      {"measurement": "Potency", "setting": "[5]", "value": "inactive"}
    ]},
    {"smiles": "O=C(NN1CCCCC1)c1nn(-c2ccc(Cl)cc2Cl)c(-c2ccc(C#Cc3ccc(C(F)(F)F)cc3)s2)c1CNS(=O)(=O)N1CCCC1", "values": [
      {"measurement": "Potency", "setting": "[1]", "value": "inactive"},
      {"measurement": "Potency", "setting": "[2]", "value": "inactive"},
      {"measurement": "Potency", "setting": "[3]", "value": "inactive"},
      {"measurement": "Potency", "setting": "[4]", "value": "inactive"},
      {"measurement": "Potency", "setting": "[5]", "value": "inactive"}
    ]},
    {"smiles": "C/C(=C\\CO)CC/C=C(\\C)C(=O)O[C@H]1[C@H](OC2OC=C(C(=O)O)C3CCC(C)(O)C23)O[C@H](CO)[C@@H](O)[C@@H]1O", "note": "(stereo not given in full)", "values": [
      {"measurement": "Potency", "setting": "[1]", "value": "inactive"},
      {"measurement": "Potency", "setting": "[2]", "value": "inactive"},
      {"measurement": "Potency", "setting": "[3]", "value": "inactive"},
      {"measurement": "Potency", "setting": "[4]", "value": "11.6 µM (active)"},
      {"measurement": "Potency", "setting": "[5]", "value": "inactive"}
    ]},
    {"smiles": "C=C(C(=O)O)C1CCC(C)C2CCC(=O)OC2(C)C1", "note": "(stereo not given)", "values": [
      {"measurement": "Potency", "setting": "[1]", "value": "inactive"},
      {"measurement": "Potency", "setting": "[2]", "value": "inactive"},
      {"measurement": "Potency", "setting": "[3]", "value": "inactive"},
      {"measurement": "Potency", "setting": "[4]", "value": "11.9 µM (active)"},
      {"measurement": "Potency", "setting": "[5]", "value": "inactive"}
    ]},
    {"smiles": "C=CC(C)(CC/C=C(\\C)CC/C=C(\\C)CC(O)/C=C(\\C)C(=O)O)O[C@@H]1O[C@H](CO)[C@@H](O)[C@H](O)[C@H]1O[C@@H]1O[C@H](CO)[C@@H](O)[C@H](O)[C@H]1O", "note": "(stereo not given in full)", "values": [
      {"measurement": "Potency", "setting": "[1]", "value": "inactive"},
      {"measurement": "Potency", "setting": "[2]", "value": "inactive"},
      {"measurement": "Potency", "setting": "[3]", "value": "inactive"},
      {"measurement": "Potency", "setting": "[4]", "value": "inactive"},
      {"measurement": "Potency", "setting": "[5]", "value": "inactive"}
    ]}
  ]
}
